Percent Effect data for 109 compounds are collected here from ChEMBL document CHEMBL3988442, “University of Dundee, Small-Polar-MMV Screening Library” (2021).

Among all 67,000 compounds or so, about 300 (0.45%) showed an effect of 50% or more. The full list was thinned out, with strong results kept by preference.

For the experiment, the target named is Polyketide synthase Pks13 (Mycobacterium tuberculosis (strain ATCC 25618 / H37Rv)) (UniProt I6X8D2). Briefly: Mycobacterium tuberculosis Polyketide synthase 13 Thioesterase (PKS13). It is filed as functional. The arrangement: scale not given: in the data most compounds retested in dose-response had high values. As to conditions: 30 µM.
Chain of Polyketide synthase Pks13 (Mycobacterium tuberculosis (strain ATCC 25618 / H37Rv)) (I6X8D2 whole entry): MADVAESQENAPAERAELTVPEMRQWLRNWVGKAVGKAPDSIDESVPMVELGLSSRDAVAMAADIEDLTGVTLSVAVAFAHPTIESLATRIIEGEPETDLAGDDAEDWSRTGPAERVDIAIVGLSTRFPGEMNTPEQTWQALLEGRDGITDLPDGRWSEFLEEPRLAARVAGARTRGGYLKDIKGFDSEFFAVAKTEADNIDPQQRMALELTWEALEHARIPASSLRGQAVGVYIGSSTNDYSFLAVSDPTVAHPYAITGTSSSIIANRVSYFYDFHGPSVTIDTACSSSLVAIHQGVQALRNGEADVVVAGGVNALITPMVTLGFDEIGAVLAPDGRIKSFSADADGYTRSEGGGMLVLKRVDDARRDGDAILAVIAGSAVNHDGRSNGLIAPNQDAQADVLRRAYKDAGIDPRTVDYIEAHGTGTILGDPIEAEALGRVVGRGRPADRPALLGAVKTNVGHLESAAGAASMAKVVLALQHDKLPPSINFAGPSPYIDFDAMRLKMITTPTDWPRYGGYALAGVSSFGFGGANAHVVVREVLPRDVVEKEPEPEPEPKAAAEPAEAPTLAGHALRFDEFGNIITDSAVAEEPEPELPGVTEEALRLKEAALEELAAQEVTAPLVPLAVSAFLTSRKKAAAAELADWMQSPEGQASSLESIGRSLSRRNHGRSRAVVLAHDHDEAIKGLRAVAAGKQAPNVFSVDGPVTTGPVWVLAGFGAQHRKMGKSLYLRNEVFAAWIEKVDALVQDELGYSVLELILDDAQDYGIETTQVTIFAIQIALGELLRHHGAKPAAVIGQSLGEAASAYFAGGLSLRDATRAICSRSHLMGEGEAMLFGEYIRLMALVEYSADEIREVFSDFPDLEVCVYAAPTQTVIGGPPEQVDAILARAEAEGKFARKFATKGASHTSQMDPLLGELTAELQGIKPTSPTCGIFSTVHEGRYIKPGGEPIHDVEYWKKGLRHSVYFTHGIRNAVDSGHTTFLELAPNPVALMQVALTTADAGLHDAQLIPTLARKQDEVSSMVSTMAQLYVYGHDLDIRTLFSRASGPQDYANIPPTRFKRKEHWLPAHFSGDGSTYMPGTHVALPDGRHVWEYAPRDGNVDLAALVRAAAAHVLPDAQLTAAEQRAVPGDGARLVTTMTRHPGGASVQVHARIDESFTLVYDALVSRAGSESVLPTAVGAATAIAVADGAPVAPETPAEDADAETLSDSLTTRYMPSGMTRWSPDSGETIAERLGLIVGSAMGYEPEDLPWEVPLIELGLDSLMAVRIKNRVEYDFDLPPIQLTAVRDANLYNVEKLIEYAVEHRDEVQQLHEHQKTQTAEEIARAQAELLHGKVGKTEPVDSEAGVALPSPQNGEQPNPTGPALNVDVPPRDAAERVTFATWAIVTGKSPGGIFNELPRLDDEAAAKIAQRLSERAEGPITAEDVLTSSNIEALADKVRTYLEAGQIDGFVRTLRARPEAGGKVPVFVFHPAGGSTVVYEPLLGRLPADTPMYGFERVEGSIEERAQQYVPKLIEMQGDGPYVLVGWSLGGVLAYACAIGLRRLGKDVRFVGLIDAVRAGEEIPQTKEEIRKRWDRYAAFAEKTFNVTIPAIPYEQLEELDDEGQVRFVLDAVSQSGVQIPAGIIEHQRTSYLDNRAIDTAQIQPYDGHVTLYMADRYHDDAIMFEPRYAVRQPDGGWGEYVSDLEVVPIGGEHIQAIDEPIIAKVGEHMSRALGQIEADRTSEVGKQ
Take `O=C(c1ccnnc1)N1C[C@H](Oc2cccnc2)[C@H]2OCCC[C@H]21`: the Percent Effect is -7.04%. The value for `CC1(NC(=O)Cc2csc(NC(=O)c3ccccc3)n2)CCS(=O)(=O)C1` (centres undefined) was 51.1%; that for `O=C1N(C2CCCCC2)C[C@H]2CN(C3CCC3)CCN12` was 5.32%; that for `Cc1nc(C)n(C2CCCN(C(=O)c3cc4ccccc4n3C)C2)n1` (centres undefined) was -20.9%.

Regarding `Cc1cnc(N2CC[C@@H]3O[C@@H](COCC(=O)N(C)C)CC[C@@H]32)nc1`, the Percent Effect is -4.2%.

With `CCc1cnc(N2C[C@H]3C[C@H](C(=O)N(C)C)[C@@H](C2)O3)nc1`, the Percent Effect was -7.42%. Consider `CC(C)COC1CC2(CCN(C(=O)Cc3ccccn3)CC2)C1`, for which the Percent Effect stood at 0.268%. For the compound `COc1ccc(C(C)Nc2cnn(C)c(=O)c2Cl)cc1OC` (centres undefined), the Percent Effect was 2.82%.

Take `CC(=O)N1C[C@H]2CN(CC3CC3)C(=O)[C@H]2C1`: the Percent Effect was -18.6%. With `c1cc(CN2C[C@@H]3OCCN(CC4CCCO4)[C@@H]3C2)cs1` (some centres undefined), the Percent Effect is -16.8%. As for `CC(C)=CCN1C[C@H]2CC[C@@H]1CN(S(=O)(=O)c1cccnc1)C2`, the figure is 7.63%. As for `CCC(CNC(=O)CNC(C)=O)Oc1cccc(F)c1` (centres undefined), the figure is -7.54%; as for `FC(F)(F)c1cc(C2CCN(c3cnccn3)CC2)n2ccnc2n1`, 18.1%. As for `Cc1cccc(CN2C(=O)CC[C@@H]3[C@H]2CCN3C(=O)c2ccsc2)n1`, the Percent Effect turned out to be -13.6%. As to `Cc1ccc2[nH]c(CO[C@H]3CN(c4ccc(C#N)cn4)C[C@H]3F)nc2c1`, the Percent Effect was determined as 53.9%. On to `COc1cccc(C(=O)N2CCc3c(nc(N)[nH]c3=O)C2)c1C`, for which the Percent Effect was determined as 79.5%. As to `O=C1[C@H]2CN(c3ncccn3)C[C@H]2CN1Cc1ccncc1`, the Percent Effect is -2.04%. On to `CCCc1ccc(CN2CCN(C(=O)CC(C)C)[C@@H]3CS(=O)(=O)C[C@@H]32)o1`, for which the Percent Effect is -12.9%. `CCNc1ncc(C(=O)N2CCc3c(nc(C)nc3N(C)C)C2)cn1`: the Percent Effect is 50.1%. Turning to `CNc1cncc(C2CCCN2C(=O)c2ccc3oc(=O)n(C)c3c2)n1` (centres undefined), the Percent Effect was -18.4%.

Turning to `CN(C)C(=O)COCC1C[C@@H]2OCCN(Cc3ccco3)[C@H]2C1` (some centres undefined), the Percent Effect is -27.3%. As to `O=C([C@H]1C[C@H]2OCC[C@H]2N(C(=O)c2ccccn2)C1)N1CCCCO1`, the Percent Effect is -25.9%. `CCN1CC(C(=O)N2CCN(c3nsc4ccccc34)CC2)CCC1=O` (centres undefined): the Percent Effect amounted to 105%.

On to `Cn1cc(-c2ccnc(NCC3CCN(Cc4ccccc4)C3)n2)cn1` (centres undefined), for which the Percent Effect came out at 60.9%. As for `COC(=O)NCC(=O)NCC(C)(C)c1cccc(Br)c1`, the figure is -17.5%; as for `CN1CCC(NC(=O)c2cc(Br)cc(Cl)c2O)C1=O` (centres undefined), 11.6%. Take `CC(C)NC(=O)NC(C)c1nc(-c2ccccc2)cs1` (centres undefined): the Percent Effect was 0.666%. With `CSc1ccc2cc(CN(C)CCc3cn[nH]c3)c(=O)[nH]c2c1`, the Percent Effect stood at -13.1%. Regarding `CCOCCOCc1cccc(CNc2cncc(-n3cccn3)n2)c1`, the Percent Effect was 53.8%. Turning to `Cc1nnc([C@@H]2CC[C@@H]3[C@@H](CCN3S(=O)(=O)c3cccnc3)O2)o1`, the Percent Effect was determined as -18.5%. The value for `CN(C)C(=O)N1CC[C@]2(O)CCN(C(=O)c3ccc(C#N)nc3)C[C@@H]2C1` was -13.4%; that for `COc1cccc(CN2CCC3(COCc4cnc(N(C)C)nc43)C2)c1` (centres undefined) was 111%; that for `CC(C)=CCN1CCN(C(=O)COc2ccccc2)[C@H]2CS(=O)(=O)C[C@H]21` was -8.58%. As for `COCCN(C)C[C@@H]1CCC[C@@H]2CN(c3ncccn3)C[C@@H]21`, the Percent Effect stood at -50.6%.

With `CCOCc1ccc(CNc2cncc(-n3cccn3)n2)cc1`, the Percent Effect is -10.5%. The value for `CN(C)C[C@@H]1[C@H]2CN(C(=O)c3cc(=O)[nH]c4ccc(F)cc34)C[C@@H]12` was 55.8%; that for `Cc1ccc(N2C[C@@H]3OCCN(CC4CC4)[C@@H]3C2)nn1` was 0.27%; that for `CC(C)N1CCO[C@H]2CN(Cc3cc[nH]n3)C[C@H]21` was -16.1%. Regarding `Cc1cc(S(=O)(=O)Nc2cccc(-n3cccc3)c2)sc1C(=O)O`, the Percent Effect was 74%. For the compound `O=C(CSCC1CC1)N1C[C@@H]2CC[C@H](C1)N(Cc1ccccn1)C2=O`, the Percent Effect stood at -35%.

In the case of `COC(=O)Cn1cccc(S(=O)(=O)N2CCC(C)CC2)c1=O`, the Percent Effect is 50.5%. Consider `CC(C)(C)c1nc(CN(CCC2CCCCC2)CC(N)=O)no1`, for which the Percent Effect was determined as 57.2%. On to `CC(=O)N1[C@H](Cn2cncn2)C[C@@H]2CN(C(=O)NC3CC3)CC[C@@H]21`, for which the Percent Effect was 12.2%. As for `CC(NC(=O)Nc1cccnc1N1CCCC1)c1ccncc1` (centres undefined), the Percent Effect is 0.204%. For the compound `Cc1cc(C(=O)N2CC[C@H]3[C@H](C[C@@H](CN4CCCC4)N3C)C2)c(C)o1`, the Percent Effect is -16.7%. With `OCC1(Cc2cccc(Cl)c2)CCCN(c2ncccn2)C1` (centres undefined), the Percent Effect was 20.3%. `Cc1nc(CNC(=O)N2CCN(c3ccc(Cl)cn3)CC2)no1`: the Percent Effect was 7.54%. Take `O=C(O)[C@]12CCCN(Cc3ccccn3)[C@@H]1CCN(c1cnccn1)C2`: the Percent Effect amounted to 95.4%. The value for `CCCn1ncc(CN2C[C@@H]3CCCN3C[C@@H]2Cc2ccccc2)c1C` was 21.5%; that for `CS(=O)(=O)N1CCO[C@@H]2CN(Cc3ccncc3)C[C@@H]2C1` was -14.9%.

`Cc1cccc(CO[C@@H]2CC[C@H]3[C@H]2OCCN3Cc2nccs2)n1`: the Percent Effect is -27.1%. Regarding `O=S(=O)(NC[C@H]1C[C@@H]2CCN1C[C@@H]2CN1CCCC1)c1ccc(Cl)cc1`, the Percent Effect is 2.53%. `Cc1csc2ncc(-c3ccnc(N4CCCN(C)CC4)n3)c(=O)n12`: the Percent Effect is 37.9%.

Take `Cn1ccc(C(=O)NCc2ccc(CN3CCCC3)cc2)cc1=O`: the Percent Effect turned out to be -2.41%. With `Cc1cc(NC(=O)CN2CCC(N3CCNC3=O)CC2)on1`, the Percent Effect is -25.3%. Turning to `Cc1cccc(CN2C[C@@H]3OCCN(c4cnccn4)[C@@H]3C2)n1`, the Percent Effect is -4.22%. With `Cc1ccc(S(=O)(=O)n2ccn(C(=O)COc3ccccc3)c2=O)cc1`, the Percent Effect amounted to -1%.

In the case of `Cc1c(C(=O)N2CCS(=O)(=O)CC2)nnn1-c1ccc2ncccc2c1`, the Percent Effect was -29.1%.

For the compound `COc1ccc(-n2nnnc2C(C)(C)Nc2ccc(C)cc2C)cc1`, the Percent Effect was -14.4%.

As for `Cc1ccc(C)c(-n2ncc(C(=O)NCC3COC(C)(C)O3)c2N)c1` (centres undefined), the Percent Effect was determined as 66.6%. Regarding `Cc1c(C2=NS(=O)(=O)N(C)C(C(=O)Nc3ccc(Br)cc3)=C2)cnn1C`, the Percent Effect is 47%. Consider `c1cc(CN2CCO[C@H]3[C@H](OCCN4CCCC4)CC[C@@H]32)ccn1`, for which the Percent Effect is -11.4%. For `Cc1noc(C)c1CN1C[C@@H]2CCCO[C@@H]2[C@H](Nc2ccccn2)C1`, the Percent Effect came to -22.7%. Turning to `Cn1ncc(C(=O)OCC2CCN(c3ccccc3)C2)c1C(F)F` (centres undefined), the Percent Effect worked out at 11.4%. In the case of `COc1cccc(N2CCN(CC(O)c3ccc(C)cc3)CC2)c1` (centres undefined), the Percent Effect was -26.6%. Turning to `COCCOCC(=O)N1C[C@H]2CC[C@@H]1CN(C1Cc3ccccc3C1)C2`, the Percent Effect is -22.6%. As to `CCC1=N[C@@]2(CC[C@@H]3CN(C(=O)Nc4ccccc4)C[C@@H]32)C(=O)N1C`, the Percent Effect is 7.9%. `Cc1noc([C@@H]2C[C@H]3OCC[C@H]3N(S(=O)(=O)c3cccnc3)C2)n1`: the Percent Effect turned out to be 56.3%. In the case of `Cc1noc(C)c1CN1C[C@@H]2CN(C(=O)c3cnccn3)C[C@@H]2C1`, the Percent Effect is -42.1%.

In the case of `CCn1c(SCC(=O)N2CCCC2)nc2cc(C)[nH]c2c1=O`, the Percent Effect amounted to 54.6%. In the case of `Cc1cc(CN(C)C(=O)c2ccc(N(C)C)nc2)no1`, the Percent Effect was -10.8%. On to `Cc1nc2c(c(N(C)C)n1)CCN(C(=O)c1ccc(N)nc1)C2`, for which the Percent Effect was -0.177%.

As to `COCCNC(=O)C[C@@H]1COC[C@H]2CN(Cc3cccnc3)C[C@@H]12`, the Percent Effect was 7.6%. For the compound `Cn1ncc2c1CN(Cc1cccnc1)CC2COCC1CC1` (centres undefined), the Percent Effect was 60.5%. Turning to `Cc1nn(C)cc1-c1cc(C(F)F)n2nc(CCC(=O)O)nc2n1`, the Percent Effect turned out to be 16.4%. For the compound `O=C(Cc1cccc(F)c1)N1CCc2ncnc(NC3CC3)c2CC1`, the Percent Effect turned out to be 121%. With `c1ccc(CO[C@@H]2C[C@H]3CN(c4ncccn4)CCN3C2)nc1`, the Percent Effect worked out at -22%. In the case of `CCc1nnc(CNc2ccc(CC(=O)N3CCSCC3)cc2)o1`, the Percent Effect worked out at 5.6%.

For the compound `CCCOC(C)Cn1ccc2[nH]c(=O)c(C#N)cc2c1=O` (centres undefined), the Percent Effect is 89.3%. As for `COc1ncccc1CN1C[C@@H]2COC[C@]2(CNS(C)(=O)=O)C1`, the Percent Effect is 1.01%.

On to `CNC(=O)CN1CC[C@H]2CN(C(=O)c3cccc(C)c3)C[C@H]2C1`, for which the Percent Effect was -11%. Regarding `Cc1nc(C(=O)N(C)CC(F)(F)C(F)(F)F)c2ccccn12`, the Percent Effect amounted to 132%. For `CN(CC(N)=O)C(=O)c1cnc(-c2ccc(Cl)s2)s1`, the Percent Effect was -171%.

For the compound `CN(C)C[C@]12COC[C@H]1CN(Cc1ccc3ccccc3n1)C2`, the Percent Effect was -18.2%. `Cc1ccnc(NC(=O)c2ccc(Cl)o2)c1`: the Percent Effect was -6.1%. As to `N#Cc1cccnc1N1CCCC(CO)(Cc2ccc(F)cc2)C1` (centres undefined), the Percent Effect is -5.66%. The value for `CC(C)CN1C(=O)CO[C@@H]2CN(C(=O)N3CCOCC3)C[C@H]21` was -27.7%; that for `CCOc1ccc2nc(CN3CCC(CN)C3)ccc2c1` (centres undefined) was -11.4%.

Consider `NC(=O)C1CCN(c2nc3nccc(-c4ccccc4)c3c(=O)[nH]2)CC1`, for which the Percent Effect is -5.28%.

Consider `COCC(=O)N1CCc2cccc(S(=O)(=O)N3CCOCC3)c2C1`, for which the Percent Effect is -3.94%. For the compound `O=C(CC1CC1)N[C@@H]1CN(Cc2nccs2)C[C@@H]2CCCO[C@@H]21`, the Percent Effect was -33.5%. Regarding `COCCN1C[C@@H]2CN(c3ncc(F)cn3)C[C@@H]2C1=O`, the Percent Effect is -5%. As to `Cc1noc(C)c1CN1CC[C@H]2C[C@@H](c3ccncn3)O[C@@H]2C1`, the Percent Effect is -34.7%. For the compound `COc1ccc2c(C(=O)N(C)C)cc(-c3cnc(N)nc3)nc2c1`, the Percent Effect stood at 75.3%. Turning to `CN(C)C[C@@H]1CN(C(=O)c2cc(F)ccc2F)C[C@@H]1CO`, the Percent Effect was -27.8%. Consider `CC(C)OCc1ncn2c1CN(Cc1nccs1)CCC2`, for which the Percent Effect worked out at 54.5%. As for `N#Cc1cccnc1N1CCCC(CO)(CCOc2ccccc2)C1` (centres undefined), the Percent Effect is -13.7%. On to `COc1cccc(C2CCCN2C(=O)c2cc3c([nH]c2=O)CCC3)c1` (centres undefined), for which the Percent Effect is 43.2%. As to `COc1ccc(CCNC(=O)C(C)Nc2cccc(C)c2C)cc1` (centres undefined), the Percent Effect is 10.4%. `Cc1cnn(CC2CCCN2Cc2cc(=O)n3ccccc3n2)c1` (centres undefined): the Percent Effect was 2.94%. For the compound `Cn1nc(C2CCNC2)c2c(C(=O)NCC(F)(F)F)cc(C3CC3)nc21` (centres undefined), the Percent Effect was -7.7%. As for `Cc1nnc([C@H]2CCN(CCCc3ccccc3)C2)o1`, the figure is 8.46%. Regarding `CO[C@@H]1CCC[C@@H](N(C)C(=O)c2cn3cc(C)ccc3n2)[C@H]1O`, the Percent Effect was -3.51%.

Regarding `CCOc1ccc2nc(CN3CCC(CNC(C)=O)C3)ccc2c1` (centres undefined), the Percent Effect is -18.1%.

For the compound `O=C(O)[C@]12CCCN(Cc3nccs3)[C@@H]1CCN(c1cnccn1)C2`, the Percent Effect is -14.4%. As for `c1ccc2c(c1)CN(c1ncnc3sc4c(c13)CCNC4)CCO2`, the figure is 63%; as for `Cc1ccc(N2CCC(C(O)Cc3ccccc3)CC2)nn1` (centres undefined), -23.2%; as for `COc1ccccc1-c1nc(C(=O)N(C)C)n2ccncc12`, 11.7%. On to `COCCN1CC(=O)N2CC[C@@H](O)C[C@H]2C1=O`, for which the Percent Effect was 7.83%.
